Experimental data published in PubChem BioAssay AID2012 (Sanford-Burnham Center for Chemical Genomics, 2009).
Screen size: about 290,000 compounds; about 2,700 (0.93%) were called active. The rule behind the calls is not given here. Only a selection was taken, and actives are over-represented in it overall.

Target: Eukaryotic translation initiation factor 4H (Homo sapiens) (UniProt Q15056)
Assay: eIF4H binding inhibition – biochemical, uHTS, fluorescence polarization, translation initiation inhibitor project, primary screen (AID 2012);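 note: calls also rest on retests at 20 µM and on dose response follow-up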
Conditions: eIF4H fluorescence polarization binding assay, stronger effect = higher value

Structure (SMILES): O=C(CSc1ccc(-c2ccc(Br)cc2)nn1)NCC1CCCO1 (stereo not drawn)
- inhibition (at 35 µM): 3.3% (inactive)

Structure (SMILES): C=CCNc1nnc(SCC(=O)N2CCCCC2)c2ccccc12
- inhibition (at 35 µM): 85.7% (active)
- inhibition (confirmation average, at 20 µM): 54.5%

Structure (SMILES): COc1cccc(CC(=O)Nc2nc(-c3ccc(OC)c(OC)c3)cs2)c1
- inhibition (at 35 µM): 6.8% (inactive)

Structure (SMILES): O=C(c1ccc(CS(=O)(=O)c2ccccc2)o1)N1CCN(c2ccccc2)CC1
- inhibition (at 35 µM): 93.4% (active)
- inhibition (confirmation average, at 20 µM): 73.1%

Structure (SMILES): O=[N+]([O-])c1ccc(NC(=S)N2CCN(c3ccccn3)CC2)cc1
- inhibition (at 35 µM): -4.4% (inactive)

Structure (SMILES): COc1ccccc1C(=O)N/C(=C/c1ccc2c(c1)OCO2)C(=O)Nc1cccc(C(=O)O)c1
- inhibition (at 35 µM): -11.5% (inactive)

Structure (SMILES): CCC(C)Cn1c(O)cc2nn(-c3nc4ccccc4s3)c(=O)c-2c1C (stereo not drawn)
- inhibition (at 35 µM): 89.6% (active)

Structure (SMILES): Cc1ccc(NC(=O)c2cccnc2C(=O)Nc2ccc(C)cc2)cc1
- inhibition (at 35 µM): 4% (active)
- inhibition (confirmation average, at 20 µM): 65.7%

Structure (SMILES): Nc1nc(-c2ccccc2)cc(-c2ccccc2)n1
- inhibition (at 35 µM): 0.4% (inactive)

Structure (SMILES): Cc1ccccc1C(=O)N1CCC(C(=O)Oc2ccc(C#N)cc2)CC1
- inhibition (at 35 µM): -15.9% (inactive)

Structure (SMILES): CC1CSc2nnc(CCc3ccccc3)n21 (stereo not drawn)
- inhibition (at 35 µM): -1.5% (inactive)

Structure (SMILES): COc1cc2c(cc1OC)C(C)N(S(=O)(=O)c1cnc(Cl)c(Cl)c1)CC2 (stereo not drawn)
- inhibition (at 35 µM): 1.8% (inactive)

Structure (SMILES): CCOc1ccc(N(CC(=O)NCC2CCCO2)S(=O)(=O)c2ccc(C)cc2)cc1 (stereo not drawn)
- inhibition (at 35 µM): 11.5% (inactive)

Structure (SMILES): CCCNC(=O)CSc1nc(Cc2ccccc2)nc2ccccc12
- inhibition (at 35 µM): -6.2% (inactive)

Structure (SMILES): CC(Oc1cc2oc(=O)c3c(c2cc1Cl)CCCC3)C(=O)NCc1ccncc1 (stereo not drawn)
- inhibition (at 35 µM): -3.9% (inactive)

Structure (SMILES): CCNC(=S)NNC(=O)C1CCN(Cc2ccccc2)CC1
- inhibition (at 35 µM): 1.5% (inactive)

Structure (SMILES): Cc1ccc(NC(=S)Nc2ccc(F)cc2)cc1
- inhibition (at 35 µM): -11.3% (inactive)

Structure (SMILES): Cc1cc(C)c(C(N)=O)c(Cl)n1
- inhibition (at 35 µM): 19.4% (active)
- inhibition (confirmation average, at 20 µM): 93.1%

Structure (SMILES): Cc1ccc(CN2CCNC(=O)C2CC(=O)NCc2csc(C(C)C)n2)cc1 (stereo not drawn)
- inhibition (at 35 µM): -5.6% (inactive)

Structure (SMILES): Cc1ccc2[nH]c3c(c2c1)CN(C(=O)CN1CCN(c2ccccc2)CC1)CC3
- inhibition (at 35 µM): 76.8% (active)

Structure (SMILES): O=C(O)c1cccc(N2C(=O)Nc3ccccc3N2O)c1
- inhibition (at 35 µM): 1% (inactive)

Structure (SMILES): CN1/C(=C\C(=O)c2oc3ccccc3c2N)C(C)(C)c2ccccc21
- inhibition (at 35 µM): -2.5% (inactive)

Structure (SMILES): COc1cccc(C(=O)Nc2nnc(S(=O)(=O)N3CCOCC3)s2)c1
- inhibition (at 35 µM): -15.7% (inactive)

Structure (SMILES): COc1cc2c(cc1OC)CN(C(=O)c1cc(S(=O)(=O)N3CCCCC3)ccc1Cl)CC2
- inhibition (at 35 µM): -13.7% (inactive)

Structure (SMILES): O=C(CCN1C(=O)[C@@H]2Cc3ccccc3CN2C1=O)NCCc1ccccc1
- inhibition (at 35 µM): 80.7% (active)

Structure (SMILES): Oc1ccc(-c2cccc(-c3ccc(O)cc3)c2)cc1
- inhibition (at 35 µM): 2% (inactive)

Structure (SMILES): CC(=O)c1cnc(SCC(=O)O)nc1C
- inhibition (at 35 µM): -2.4% (active)
- inhibition (confirmation average, at 20 µM): 82.3%

Structure (SMILES): C=CCn1c(C23CC4CC(CC(C4)C2)C3)n[nH]c1=S
- inhibition (at 35 µM): -9.9% (inactive)

Structure (SMILES): Cc1cc(C)nc(S/C=C/C(=O)c2ccccc2)n1
- inhibition (at 35 µM): -7.4% (inactive)

Structure (SMILES): Cc1c(CCC(=O)O)c(=O)oc2cc3occ(-c4ccccc4)c3cc12
- inhibition (at 35 µM): 14.4% (inactive)

Structure (SMILES): COc1ccc(CNC(=O)C(Cc2ccccc2)n2cccc2)cc1 (stereo not drawn)
- inhibition (at 35 µM): 1.8% (inactive)

Structure (SMILES): COc1ccccc1CNC(=O)[C@@H]1CCCN1C(=O)[C@@H]1Cc2ccccc2CN1C(=O)OC(C)(C)C
- inhibition (at 35 µM): -6.3% (inactive)

Structure (SMILES): O=C(Nc1ccccc1)C1CCN(C(=O)c2ccc(Br)cc2)CC1
- inhibition (at 35 µM): -11% (inactive)

Structure (SMILES): CC(Cc1cccs1)N(Cc1ccc(Cl)cc1)C(=O)c1ccncc1 (stereo not drawn)
- inhibition (at 35 µM): -2% (inactive)

Structure (SMILES): O=C(NC(=S)Nc1ccc(S(=O)(=O)N2CCOCC2)cc1)c1ccccc1[N+](=O)[O-]
- inhibition (at 35 µM): 6.8% (inactive)

Structure (SMILES): O=C(c1ccc(Br)o1)N(c1ccccn1)C1CCCCC1
- inhibition (at 35 µM): 55.5% (active)
- inhibition (confirmation average, at 20 µM): 99.6%

Structure (SMILES): S=C(NCc1cccs1)Nc1ccc(Cl)cc1
- inhibition (at 35 µM): -10% (inactive)

Structure (SMILES): Cc1cccc(NC(=O)/C=C/c2ccc3c(c2)OCO3)n1
- inhibition (at 35 µM): -2.1% (inactive)

Structure (SMILES): COc1cccc(Nc2ncccc2C(=O)O)c1
- inhibition (at 35 µM): -3.4% (inactive)

Structure (SMILES): Cc1ccc(OCCCCc2c(C)n[nH]c2C)cc1
- inhibition (at 35 µM): -10.3% (inactive)

Structure (SMILES): CN1CN(C)c2ccc([N+](=O)[O-])c3cccc1c23
- inhibition (at 35 µM): 2.5% (inactive)

Structure (SMILES): O=S(=O)(Oc1ccccc1C(=S)N1CCOCC1)c1ccc(Cl)cc1
- inhibition (at 35 µM): 1% (inactive)

Structure (SMILES): COc1ccc(C(=O)C2CCCN(C(=O)c3ccc(OC)o3)C2)c(C)c1 (stereo not drawn)
- inhibition (at 35 µM): -2.6% (inactive)

Structure (SMILES): C=CCNc1nnc(C)c2ccccc12
- inhibition (at 35 µM): -4.9% (inactive)

Structure (SMILES): CCN1CCN(CCNC(=O)c2ccc(/C=C3/Sc4ccccc4N(Cc4cccc(C)c4)C3=O)cc2)CC1
- inhibition (at 35 µM): -0.9% (active)
- inhibition (confirmation average, at 20 µM): 95.1%

Structure (SMILES): COc1cc(OC)c(NC(=O)C2CCCN2C(=O)OCc2ccccc2)cc1Cl (stereo not drawn)
- inhibition (at 35 µM): -2% (inactive)

Structure (SMILES): O=C1CC(c2ccccc2)C(=O)N1c1cccc(O)c1 (stereo not drawn)
- inhibition (at 35 µM): -6.1% (inactive)

Structure (SMILES): Cc1nc(NC(=O)c2ccc3c(c2)OCCO3)ccc1Br
- inhibition (at 35 µM): -4.6% (inactive)

Structure (SMILES): CCn1c(/C=C/c2ccc([N+](=O)[O-])o2)nc2ccccc2c1=O
- inhibition (at 35 µM): 83.6% (active)
- inhibition (confirmation average, at 20 µM): 56.8%

Structure (SMILES): O=C(c1cccs1)N(C(=O)c1cccs1)c1ccccn1
- inhibition (at 35 µM): -8.6% (inactive)

Structure (SMILES): Cc1nc2c(c(=O)n1Cc1ccco1)c1nc3ccccc3nc1n2Cc1ccccc1
- inhibition (at 35 µM): 68.6% (active)

Structure (SMILES): CSc1ncc(C(=O)NCCCc2ccccc2)c(C)n1
- inhibition (at 35 µM): -7.3% (inactive)

Structure (SMILES): COC(OC)c1ccnc(SCc2ccccc2Cl)n1
- inhibition (at 35 µM): 2% (inactive)

Structure (SMILES): Cc1cc(/C=C2/C(=N)N3C(=NC2=O)SN=C3S(C)(=O)=O)c(C)n1-c1ccccc1
- inhibition (at 35 µM): 93.3% (inactive)
- inhibition (confirmation average, at 20 µM): -7.9%

Structure (SMILES): CCOc1ccc(Br)cc1S(=O)(=O)N1CCC(C(=O)O)CC1
- inhibition (at 35 µM): -7.6% (inactive)

Structure (SMILES): Cc1ccsc1-c1cc(C(=O)O)c2c(ccc3ccccc32)n1
- inhibition (at 35 µM): 30.1% (inactive)

Structure (SMILES): C/C(=C\c1ccco1)C1Nc2cccc3cccc(c23)N1
- inhibition (at 35 µM): 107% (active)

Structure (SMILES): Cc1ccc(NC(=O)/C(=C\c2ccccc2)NC(=O)c2ccco2)cc1
- inhibition (at 35 µM): 3.5% (inactive)

Structure (SMILES): CCN(C(=O)C1CCCN(c2nc(-c3ccc(OC)cc3)no2)C1)c1ccc(OC)cc1 (stereo not drawn)
- inhibition (at 35 µM): -11.8% (inactive)

Structure (SMILES): Cc1ccc(NS(=O)(=O)c2ccc(C(C)(C)C)cc2)cn1
- inhibition (at 35 µM): -2.4% (inactive)

Structure (SMILES): CC(/C=N/NC(=O)c1cc(-c2ccc3ccccc3c2)n[nH]1)=C\c1ccco1
- inhibition (at 35 µM): 66.1% (inactive)
- inhibition (confirmation average, at 20 µM): -19.6%

Structure (SMILES): Cn1cc(/C=C/c2nc3ccccc3c(=O)n2-c2cccc([N+](=O)[O-])c2)c2ccccc21
- inhibition (at 35 µM): -2.7% (inactive)

Structure (SMILES): O=C(Nc1ncc2c(n1)-c1ccccc1OC2)c1ccc(Cl)cc1
- inhibition (at 35 µM): -10.3% (inactive)
